In the library only some 1.4% were active in any assay of this set; here they are far more common.
Polio RdRp inh – poliovirus RdRp elongation inhibitors, primary screen, biochemical, fluorescence polarization, total intensity | Genome polyprotein (Poliovirus type 1 (strain Mahoney)), P03300 | poliovirus polymerase elongation; active compounds read low | % elongation, % (compound at 16.7 µg/mL) | actives 0.66% (n = 150,000); in the data active = % elongation below about 90%
Target sequence (P03300 1749-2209 limits assumed): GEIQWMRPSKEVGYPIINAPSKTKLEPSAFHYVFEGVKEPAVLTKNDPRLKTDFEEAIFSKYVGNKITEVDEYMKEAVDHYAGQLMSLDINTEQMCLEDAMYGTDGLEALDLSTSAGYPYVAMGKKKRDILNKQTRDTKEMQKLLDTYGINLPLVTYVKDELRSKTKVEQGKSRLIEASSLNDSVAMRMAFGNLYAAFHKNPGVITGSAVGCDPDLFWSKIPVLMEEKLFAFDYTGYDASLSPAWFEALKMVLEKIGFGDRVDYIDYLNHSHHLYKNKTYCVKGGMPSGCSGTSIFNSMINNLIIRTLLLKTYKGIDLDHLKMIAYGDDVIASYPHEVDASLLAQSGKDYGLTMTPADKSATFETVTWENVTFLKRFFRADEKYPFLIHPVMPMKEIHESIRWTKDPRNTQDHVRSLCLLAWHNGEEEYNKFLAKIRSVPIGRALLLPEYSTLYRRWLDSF
MenB inh – M. tuberculosis MenB inhibitors, primary screen, biochemical, absorbance. MenB enzyme assay, absorbance read-out. inhibition, % (test concentration not listed). actives 0.43% (n = 100,000). AID 540299, 2011; in the data active = inhibition above about 21%, passing the limit was not always enough
MbtI inh – MbtI salicylate synthase inhibitors, primary screen, biochemical, fluorescence intensity; P9WFX0; purified MbtI enzyme, fluorescence intensity read-out; inhibition, % (no concentration beside the values); actives 0.89% (n = 100,000); AID 493033, 2011; in the data active = inhibition mostly above about 56%, no sharp cut-off; inactive = mostly below about 77%
Hits are given with their value; . = inactive; / = no result shown; ! = a repeat was not active.

SMILES	Polio RdRp inh	MenB inh	MbtI inh
CCN(CC)S(=O)(=O)c1ccc2oc(=S)n(CN3CCCCC3)c2c1	.	.	.
O=C(Cn1[nH]c(=O)c2ccccc2c1=O)N1CCSC1=NCc1ccccc1	90.0	.	.
CC(C)c1ccc(NC(=O)c2ccc(NC(=O)CCS(=O)(=O)c3cccs3)cc2)cc1	.	/	/
O=C(c1ccc2cn[nH]c2c1)N1CCN(c2ccccc2)CC1	.	.	.
O=c1[nH]snc1N1CCCCC1	64	.	.
O=c1ccc(=O)n(Cc2ccccc2)[nH]1	.	.	.
O=C(Nc1ccccc1Br)N(C1=NCCS1)c1ccc(Cl)cc1	.	.	/
S=c1[nH]c2c(s1)sc1ccccc12	.	.	91
CC(=O)Nc1ccc2c(c1)OCO2	.	/	.
CC(C)=CC(=O)Nc1nnc(-c2ccccc2)s1	.	.	.
Cc1nc(-c2cccs2)cs1	.	/	.
O=C(O)c1cc(-c2ccco2)nc2ccc(Br)cc12	73	.	/
CCOC(=O)/C(C#N)=C1\CC2CCC1(C)C2(C)C (centres undefined)	.	.	84
O=c1c(Cl)c[nH]n(-c2ccccc2)c1=O	.	.	.
Cc1cc(C)c2[nH]c(=O)c(CN(CCCO)C3(c4nnnn4C4CCCC4)CCCC3)cc2c1	.	.	.
Cc1ccc(N(CC(=O)Nc2ccc(C)c(Cl)c2)S(=O)(=O)c2cccs2)cc1	89	/	/
Cc1n[nH]c(C)c1NC(=O)CSc1nnc(-c2ccoc2C)n1-c1ccccc1	.	.	.
Cc1cccc(C(=O)c2c(N3CCOCC3)[nH]c(=O)c3ccccc23)c1	68	.	.
CC(=O)N(C(C)=O)N1C(=O)c2cccc3c(N4CCOCC4)ccc(c23)C1=O	.	.	.
O=C(CSc1ccc2c(c1)OCCO2)Nc1ccccc1	.	.	.
COc1ccc(-c2cnn(-c3ccccc3)c2N)cc1OC	.	.	.
O=C(N/N=C/c1c(-c2ccccc2)nc2sccn12)c1cc(=O)[nH]c(=O)[nH]1	.	.	.
CCn1c(SCCC#N)nnc1-c1ccncc1	.	31	.
O=C1/C(=C\c2ccc(Br)o2)CC/C1=C/c1ccc(Br)o1	43	.	.
COc1cccc(CN(CCCN2CCOCC2)C(=O)c2cc3sccc3n2Cc2ccccc2)c1	.	.	.
SMILES	Polio RdRp inh	MenB inh	MbtI inh
NNC(=O)c1ccccc1	.	.	.
CC(=S)Nc1ccc2c(c1)OCO2	72	.	73
Cc1occc1C(=O)N(Cc1ccccc1)Cc1ccccc1	/	/	.
Cc1cc(=O)oc2c(/C=N/c3ccccn3)c(O)ccc12	88	.	.
O=C1c2ccccc2C(=O)N1CC1=NCCc2ccccc21	.	.	.
CC(C)(C)OC(=O)N1CCC[C@H]1C(=O)N1CCN(c2ccccc2)CC1	.	.	.
S=C(c1ccc(Br)cc1)N1CCCC1	.	.	/
CCOC(=O)C1CCN(C(=O)COC(=O)c2ccc(C)cc2)CC1	.	.	.
COc1cc2nc(CC(C)C)n(N)c(=O)c2cc1OC	.	.	.
Cc1cccc(NC(=S)N2CCCCC2C(N)=O)c1 (centres undefined)	.	.	58
CN(C)c1nc(Nc2ccccc2)nc(N(C)C)n1	.	.	.
O=C(O)C1C2CCC(C2)C1C(=O)Nc1ccc(Cc2ccncc2)cc1 (centres undefined)	.	.	.
CCC(c1nnnn1Cc1ccccc1)N1CCN(c2cccc(Cl)c2)CC1 (centres undefined)	.	.	.
Cc1sc(NC(=O)COc2ccc(C(C)(C)C)cc2)c(C(=O)OC(C)C)c1C	.	/	/
CCOc1ccc(-c2c(=O)n(O)c3ccccc3[n+]2[O-])cc1	.	.	87
CN(C)c1cccc(C(=O)NCC(c2cccs2)N(C)C)c1 (centres undefined)	.	.	.
Cc1ccc(-c2csc3nnc(SCC(N)=O)n23)cc1	.	37	.
CC(C)C1OC(N)=NC1=O (centres undefined)	.	.	.
CCc1nnc(NC(=O)CCCn2c(=O)oc3ccccc32)s1	.	.	.
O=C(O)C1Nc2c(I)cccc2C2C=CCC12 (centres undefined)	.	.	102.8
COc1cc(NCCCC(C)N)c2ncccc2c1 (centres undefined)	35	.	.
CCC(C)c1ccccc1NC(=O)N(C)C (centres undefined)	.	.	.
CCOC(=O)c1c(NC(=O)COc2cccc(C(F)(F)F)c2)sc2c1CCCCC2	90	/	/
CN=C1c2c(C)c3cc(OC)ccc3n2CCN1C	.	.	.
COC(=O)CSC1=C(C#N)C(c2ccco2)C(C(=O)Nc2ccccc2)=C(C)N1 (centres undefined)	.	.	.
Cc1cccc(N2CCN(C(=O)c3ccc(CS(=O)(=O)Cc4cccc(Cl)c4)o3)CC2C)c1 (centres undefined)	.	.	.
CCOC(=O)c1sc(C)c2c(=O)[nH]c(-c3ccc(SC)cc3)nc12	/	/	64
O=C(CC1CC2CCC1C2)NCc1ccccc1C(F)(F)F (centres undefined)	.	.	.

Screening data (PubChem)
